Assay results published in PubChem BioAssay AID1345085 (National Center for Advancing Translational Sciences (NCATS), 2018).
Results filed as inconclusive are left out. Entries that show only a call come without a potency. Calls of active or inactive are those of the source. Calls come from the whole dose curve; as a rule, active = well fitted cell-killing curve with a large enough effect; inconclusive = small, poorly fitted or top-dose-only effect, or effect the other way; inactive = no such curve, though single readings can be large or run the other way.

Tested on: C33A
Assay: Confirmatory qHTS for gynecologic anti-cancer compounds from libraries of approved drugs and bioactive compounds; note: nearly all actives have a fitted effect of over 55% in size
Settings: gynecologic cancer cell panel viability, ATPlite luminescence, 48 h; series mostly up to 57.6 µM
Outline: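 Viability is measured as ATP-dependent luciferase light using ATPlite, read 15 min after reagent addition at room temperature. Compounds, in DMSO, span 57.5 uM down to 0.977 nM over 11 threefold steps for 48 h.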
Potency is the fitted concentration of half-maximal effect.

## OC[C@H]1O[C@@H](n2cnc3c(=S)nc[nH]c32)[C@H](O)[C@@H]1O
  Potency: 10.9 µM (active)

## CC(C)Oc1ccc(C(=O)NC(CNC(=O)CN(C)C)Cc2ccc(-c3cn4cccc(C(C)O)c4n3)cc2)cc1Cl (configuration not stated)
  Potency: inactive

## CC(=O)OC12COC1CC(O)C1(C)C(=O)C(O)C3=C(C)C(OC(=O)C(O)C(NC(=O)OC(C)(C)C)c4ccccc4)CC(O)(C(OC(=O)c4ccccc4)C21)C3(C)C (configuration not stated)
  Potency: inactive

## Cc1cc(CN2CCN(c3c(Br)cnc4nc(-c5ccc(N6CCN(C)CC6)cc5)[nH]c34)CC2)no1
  Potency: 24.3 µM (active)

## Cc1ccc(C(=O)Nc2ccc(CN3CCN(C)CC3)c(C(F)(F)F)c2)cc1C#Cc1cnc2[nH]ncc2c1
  Potency: 17.2 µM (active)

## CCCC(=O)O[C@]1(C(=O)CCl)[C@@H](C)C[C@H]2[C@@H]3CCC4=CC(=O)C=C[C@]4(C)[C@@]3(F)C(=O)C[C@@]21C
  Potency: inactive

## Nc1ccc(-c2ccc3ncc4ccc(=O)n(-c5cccc(C(F)(F)F)c5)c4c3c2)cn1
  Potency: 0.172 µM (active)

## CN1CCN(Cc2ccc(NC(=O)Nc3ccc(Oc4cc(NC(=O)C5CC5)ncn4)cc3)cc2C(F)(F)F)CC1
  Potency: 7.69 µM (active)

## Cc1c(NC(=O)OCC2COCCN2)cn2ncnc(Nc3ccc4c(cnn4Cc4cccc(F)c4)c3)c12 (configuration not stated)
  Potency: 24.3 µM (active)

## O=C(c1ccc(F)c(F)c1Nc1ccc(I)cc1F)N1CC(O)([C@@H]2CCCCN2)C1
  Potency: 27.3 µM (active)

## CCN1CCN(Cc2ccc(Nc3ncc(F)c(-c4cc(F)c5nc(C)n(C(C)C)c5c4)n3)nc2)CC1
  Potency: inactive

## CC(C)c1nn(-c2c(Cl)cccc2Cl)c2nc(Cc3ccc(OCCO)cc3)[nH]c(=O)c12
  Potency: 0.0968 µM (active)

## O=c1c2ccccc2nc2n1CCc1c-2[nH]c2ccccc12
  Potency: inactive

## C[C@]12CCC(=O)C=C1CC[C@@H]1[C@@H]2[C@@H](O)C[C@@]2(C)[C@H]1CC[C@]2(O)C(=O)CO
  Potency: inactive

## CCC1C(=O)N(C)c2cnc(Nc3ccc(C(=O)NC4CCC(N5CCN(CC6CC6)CC5)CC4)cc3OC)nc2N1C(C)C (configuration not stated)
  Potency: 0.172 µM (active)

## CN(c1nccc(=O)[nH]1)C1CCN(c2nc3ccccc3n2Cc2ccc(F)cc2)CC1
  Potency: inactive

## CN(C)C(CCOc1cccc2ccccc12)c1ccccc1 (configuration not stated)
  Potency: inactive

## CCC1=CC2CN(C1)Cc1c([nH]c3ccccc13)[C@@](C(=O)OC)(c1cc3c(cc1OC)N(C)[C@H]1[C@@](O)(C(=O)OC)[C@H](OC(C)=O)[C@]4(CC)C=CCN5CC[C@]31[C@@H]54)C2 (some centres not stated)
  Potency: 0.211 µM (active)

## CN(C)c1ccc(-c2nc3ncc(Cl)c(N4CCN(CC(=O)Nc5nccs5)CC4)c3[nH]2)cc1
  Potency: inactive

## CC(C)C[C@H](NC(=O)[C@H](CCc1ccccc1)NC(=O)CN1CCOCC1)C(=O)N[C@@H](Cc1ccccc1)C(=O)N[C@@H](CC(C)C)C(=O)[C@@]1(C)CO1
  Potency: 6.11 µM (active)

## C[C@@]1(C(=O)Nc2ccc(F)nc2)CCCN1c1nc(Nc2cc(C3CC3)[nH]n2)c2cccn2n1
  Potency: inactive

## Cc1ccc(NC(=O)c2ccc(CN3CCN(C)CC3)cc2)cc1Nc1nccc(-c2cccnc2)n1
  Potency: inactive

## CCCCc1nc2cc(/C=C/C(=O)NO)ccc2n1CCN(CC)CC
  Potency: 1.53 µM (active)

## CCN(CC)CCNC(=O)c1c(C)[nH]c(/C=C2\C(=O)Nc3ccc(F)cc32)c1C
  Potency: 22.4 µM (active)

## CCN[C@H]1C[C@H](C)S(=O)(=O)c2sc(S(N)(=O)=O)cc21
  Potency: inactive

## COc1ccc(OC)c(-c2nnc3ccc(-c4ccc(OC)c(O[C@@H]5CCOC5)c4)nn23)c1
  Potency: inactive

## Nc1ccn([C@@H]2O[C@H](CO)[C@@H](O)C2(F)F)c(=O)n1
  Potency: 0.0172 µM (active)

## CCN1C[C@H](C)n2c(c(O)c3c(=O)n(Cc4ccc(F)c(Cl)c4)nc(C(=O)NC)c32)C1=O
  Potency: inactive

## CC(Oc1cc(-n2cnc3ccc(CN4CCN(C)CC4)cc32)sc1C(N)=O)c1ccccc1C(F)(F)F (configuration not stated)
  Potency: 5.44 µM (active)

## Oc1cn2c(n1)Nc1ccc(Cl)c(Cl)c1C2
  Potency: inactive

## O=C(O)C1(Cc2cccc(Nc3nccs3)n2)CCC(Oc2cccc(Cl)c2F)CC1 (configuration not stated)
  Potency: inactive

## CCN1CCN(Cc2ccc(-c3cc4c(NC(C)c5ccccc5)ncnc4[nH]3)cc2)CC1 (configuration not stated)
  Potency: 27.3 µM (active)

## CC(C)(C(=O)NCC(F)(F)C(F)(F)F)C(=O)NC1C(=O)Nc2ccccc2-c2ccccc21 (configuration not stated)
  Potency: inactive

## CC[C@]1(O)C[C@H]2CN(CCc3c([nH]c4ccccc34)[C@@](C(=O)OC)(c3cc4c(cc3OC)N(C=O)[C@H]3[C@@](O)(C(=O)OC)[C@H](OC(C)=O)[C@]5(CC)C=CCN6CC[C@]43[C@@H]65)C2)C1
  Potency: 0.306 µM (active)

## Cn1cnc2c(F)c(Nc3ccc(Br)cc3F)c(C(=O)NOCCO)cc21
  Potency: inactive

## CNCc1ccc(-c2[nH]c3cc(F)cc4c3c2CCNC4=O)cc1
  Potency: inactive

## O=C(O)c1ccc(Nc2ncc3c(n2)-c2ccc(Cl)cc2C(c2c(F)cccc2F)=NC3)cc1
  Potency: inactive

## CNC(=O)c1nn(C)c2c1C(C)(C)Cc1cnc(Nc3ccc(N4CCN(C)CC4)cc3)nc1-2
  Potency: inactive

## CN[C@@H](C)C(=O)N[C@H]1CN(C(=O)CC(C)C)CC[C@H]2CC[C@@H](C(=O)NC(c3ccccc3)c3ccccc3)N2C1=O
  Potency: inactive

## O=c1[nH]c(=O)n([C@H]2C[C@H](O)[C@@H](CO)O2)cc1F
  Potency: 2.17 µM (active)

## CCS(=O)(=O)c1cccc(-c2cc(C(=O)NC3CCN(C)CC3)c(C)c3[nH]c4ncc(C)cc4c23)c1
  Potency: 5.34 µM (active)

## O=C(CCCCCCNC(=O)c1cnc(N(c2ccccc2)c2ccccc2)nc1)NO
  Potency: 10.9 µM (active)

## NC(=O)c1ccc2nc(-c3ccc(Oc4ccc(Cl)cc4)cc3)[nH]c2c1
  Potency: inactive

## Cc1cnc(Nc2ccc(CN3CCOCC3)cc2)nc1Nc1cccc(S(=O)(=O)NC(C)(C)C)c1
  Potency: 21.7 µM (active)

## Nc1ccccc1NC(=O)c1ccc(CNc2nccc(-c3cccnc3)n2)cc1
  Potency: 3.06 µM (active)

## CCCCc1oc2ccc(NS(C)(=O)=O)cc2c1C(=O)c1ccc(OCCCN(CCCC)CCCC)cc1
  Potency: 27.3 µM (active)

## CC(=O)Nc1cccc(-n2c(=O)n(C3CC3)c(=O)c3c(Nc4ccc(I)cc4F)n(C)c(=O)c(C)c32)c1
  Potency: inactive

## NC(=O)c1cnc(-c2ccc(C3(N)CCC3)cc2)c(-c2ccccc2)c1
  Potency: 19.3 µM (active)

## Cc1cnc(Nc2cccc(CN3CCOCC3)c2)nc1Nc1cccc(S(=O)(=O)NC(C)(C)C)c1
  Potency: 24.3 µM (active)

## COc1ccccc1N1CCN(CC(O)COc2cccc3ccccc23)CC1 (configuration not stated)
  Potency: inactive

## CCCc1nn(C)c2c(=O)[nH]c(-c3cc(S(=O)(=O)N4CCN(C)CC4)ccc3OCC)nc12
  Potency: inactive

## O=C1NC(=O)C(c2cnc3ccccn23)=C1c1cn2c3c(cccc13)CN(C(=O)N1CCOCC1)CC2
  Potency: inactive

## Cc1cnc(Nc2ccc(OCCN3CCCC3)cc2)nc1Nc1cccc(S(=O)(=O)NC(C)(C)C)c1
  Potency: inactive

## CCC1C(=O)N(C)c2cnc(Nc3ccc(C(=O)NC4CCN(C)CC4)cc3OC)nc2N1C1CCCC1 (configuration not stated)
  Potency: 0.0544 µM (active)

## COc1cc(C(=O)N2CCC(N3CCN(C)CC3)CC2)ccc1Nc1ncc2c(n1)N(C)c1ccccc1C(=O)N2C
  Potency: inactive

## CNc1nc(Nc2ccc(C(=O)N3CCOCC3)cc2OC)ncc1Cl
  Potency: inactive

## OCCNC1CCCc2c1[nH]c1ccc(-c3ccccc3)cc21 (configuration not stated)
  Potency: 17.2 µM (active)

## FC(F)(F)c1ccc(/C=C/c2nc(COc3ccc(CCCCn4ccnn4)cc3)co2)cc1
  Potency: inactive

## COc1ccc2c(c1OC)C(=O)O[C@@H]2[C@H]1c2c(cc3c(c2OC)OCO3)CCN1C
  Potency: inactive

## Cc1ccc(C(=O)Nc2ccc(Oc3cc4cnn(C)c4cc3-c3cn[nH]c3)c(F)c2)c(=O)n1-c1ccc(F)cc1
  Potency: inactive

## C#C[C@]1(O)CC[C@H]2[C@@H]3CCC4=CC(=O)CC[C@@H]4[C@H]3CC[C@@]21CC
  Potency: inactive

## C=CC(=O)Nc1cccc(Oc2nc(Nc3ccc(N4CCN(C)CC4)cc3)ncc2Cl)c1
  Potency: 24.3 µM (active)
